Molecules are shown by their SMILES. “And” between values parts separate entries of the source, which are not always exact repeats. Equal values may be shown once. Results filed as inconclusive are left out. Entries that show only a call come without a potency. A structure can be active in one record and inactive in another. The source made the active and inactive calls. The call rests on the fitted dose curve; in most records, active means well fitted cell-killing curve with a large enough effect in the repeat runs; inconclusive means weak or mixed curves, or effect the other way; inactive means flat fitted curve, though single readings scatter.
Potency means the concentration at half of the fitted maximal effect.

This experiment is described as follows: Human pregnane X receptor (PXR) small molecule agonists, qHTS cell viability counter screen (AID 1346977). Further: nearly all actives have a fitted effect of over 50% in size. The following applies: PXR-Luc HepG2 viability, CellTiter-Fluor, 24 h; series mostly up to 92.4 µM. An excerpt:
U.S. Tox21 Program National Center for Advancing Translational Sciences [NCATS] NIH Chemical Genomics Center [NCGC] U.S. Environmental Protection Agency [EPA] National Institutes of Environmental Health Sciences [NIEHS] National Toxicology Program [NTP] U.S. Food and Drug Administration [FDA] Tox21 Assay Overview: The human pregnane X receptor (hPXR) regulates the expression of several drug metabolizing enzymes and induction of these proteins is a major mechanism for developing drug resistance in cancer. One such key enzyme catalyzing the drug metabolism is cytochrome P450 3A4 (CYP3A4). Changes in CYP3A4 expression affect drug metabolism, thereby reducing the therapeutic efficacy and altering toxicological response to a drug and which finally causes adverse drug interaction. To screen Tox21 libraries for compounds that activate hPXR-mediated CYP3A4 gene expression, PXR-Luc HepG2 cells were used. Also cytotoxicity of the compounds was tested in parallel by measuring the cell viability using CellTiter-Fluor assay system in the same wells.
Tox21 Assay Protocol Summary: PXR-Luc HepG2 cells were dispensed at 2,000 per well in 5uL of assay medium containing 5% charcoal-stripped FBS into white solid bottom 1536-well plates (Corning Life Sciences, Corning, NY) using a Multidrop Combi (Thermo Scientific, Waltham, MA) dispenser. The assay plates were incubated at 37 C and 5% CO2 for 5hr, and then 23nL of compounds dissolved in DMSO and positive control were transferred using a Pintool station (Wako, San Diego, CA). The assay plates were incubated at 37C and 5% CO2 for 24hr. For cytotoxicity read, after 23hr incubation at 37C, 1uL CellTiter-Fluor reagent (Promega Corporation, Madison, WI) was added to each well of the assay plates using Flying Reagent Dispenser (FRD, Aurora Discovery, San Diego, CA). After 1hr incubation at 37C and 5% CO2, the fluorescence signal was quantified using a ViewLux plate reader (PerkinElmer, Shelton, CT).
(In general: qHTS replaces the single test concentration by a dilution series.)
Consider `O=C(O)c1ccccc1O`, for which the Potency result is “inactive”.
Under `Nc1ccc(-c2ccc(N)c(Cl)c2)cc1Cl` stands 3.98 µM (active) and 54.5 µM (active); under `Cc1cc(-c2ccc(N)c(C)c2)ccc1N`, “inactive”; under `Cc1cc(Cl)ccc1OCC(=O)O`, “inactive”.
In the case of `CCC(=O)C(CC(C)N(C)C)(c1ccccc1)c1ccccc1` (stereo not given), the Potency is 27.4 µM (active).
The result for `CCCCCCn1cc[n+](C)c1` reads 13.9 µM (active); that for `CCC[N+]1(C)CCCC1`, “inactive”; that for `O=C(O)CC(O)(CC(=O)O)C(=O)O`, “inactive”.
On to `Cc1cc(Cl)ccc1N`, for which the Potency entry was “inactive”.
Under `O=S(=O)(O)O` stands “inactive”; under `O=P1(N(CCCl)CCCl)NCCCO1` (stereo not given), “inactive”; under `COCC(=O)N(c1c(C)cccc1C)C(C)C(=O)OC` (stereo not given), “inactive”.
Consider `O=c1[nH]c(=O)n(Cl)c(=O)n1Cl`, for which the Potency result was “inactive”.
Turning to `CCCCn1cc[n+](C)c1`, the Potency result was “inactive”.
Under `CCCC[N+]1(C)CCCC1` stands “inactive”; under `C[C@]12CCC(=O)C=C1CC[C@@H]1[C@@H]2CC[C@]2(C)C(=O)CC[C@@H]12`, “inactive”.
Consider `CC(Cl)(Cl)C(=O)O`, for which the Potency entry is “inactive”.
The result for `CCCC[n+]1ccc(C)cc1` reads “inactive and 6.12 µM (active)”; that for `C[N+](C)(C)Cc1ccccc1`, “inactive”; that for `CC(=O)O`, “inactive”.
`CCCCCCCCCCCC(=O)O`: the Potency result was “inactive”.
The result for `CCCC[N+]1(C)CCCCC1` reads “inactive”; that for `CCCCCCCCCCn1cc[n+](C)c1`, 2.76 µM (active).
On to `O=C(O)COc1ccc(Cl)cc1Cl`, for which the Potency entry was “inactive”.
For the molecule `O=C(O)C(Cl)(Cl)Cl`, the Potency result is “inactive”.
Consider `COc1ccc(N)cc1`, for which the Potency entry is “inactive”.
The result for `CCCC[n+]1ccccc1` reads “inactive”; that for `OCCOc1ccccc1`, “inactive”; that for `CCCCCCCCCCCCCC[P+](CCCCCC)(CCCCCC)CCCCCC`, 3.87 µM (active) and 6.16 µM (active) and 1.72 µM (active).
For `CN(C)[C@@H]1C(=O)C(C(N)=O)=C(O)[C@@]2(O)C(=O)C3=C(O)c4c(O)cccc4[C@@](C)(O)[C@H]3[C@H](O)[C@@H]12`, the Potency result is “inactive”.
As for `CC[N+]1(C)CCCC1`, the Potency entry was “inactive”.
The result for `CC[N+](CC)(CC)CC` reads “inactive”; that for `O=C(O)c1nc(Cl)ccc1Cl`, “inactive”.
Under `N#CS` stands “inactive”.
As to `CCCn1cc[n+](C)c1`, the Potency result is “inactive”.
Under `COP(=O)(OC)OC=C(Cl)Cl` stands “inactive”.
For the molecule `CCCCn1cc[n+](C)c1C`, the Potency result is “inactive”.
Take `COc1ccccc1N`: the Potency entry is “inactive”.
The result for `CCCCCCCCn1cc[n+](C)c1` reads 9.68 µM (active) and 7.76 µM (active) and 8.72 µM (active).
Under `CCC[N+]1(C)CCCCC1` stands “inactive”.

The values are drawn from PubChem BioAssay (Tox21).
